Screening data deposited in PubChem by National Center for Advancing Translational Sciences (NCATS).
Rows were chosen to be rich in hits. Some 2.4% of all compounds tested hit in one or more screens of this group.
D2 antag: D2 dopamine receptor (human) antagonism | inhibition, % at 10 µM | P14416 | HEK293 TREx D2 cells, calcium flux, dopamine EC80 | 340,000 compounds, 2% hits; in the data active = inhibition above about 30%; inactive = below that, where a call was filed; also: 0% is about no effect
Target sequence (P14416 whole entry, looked up): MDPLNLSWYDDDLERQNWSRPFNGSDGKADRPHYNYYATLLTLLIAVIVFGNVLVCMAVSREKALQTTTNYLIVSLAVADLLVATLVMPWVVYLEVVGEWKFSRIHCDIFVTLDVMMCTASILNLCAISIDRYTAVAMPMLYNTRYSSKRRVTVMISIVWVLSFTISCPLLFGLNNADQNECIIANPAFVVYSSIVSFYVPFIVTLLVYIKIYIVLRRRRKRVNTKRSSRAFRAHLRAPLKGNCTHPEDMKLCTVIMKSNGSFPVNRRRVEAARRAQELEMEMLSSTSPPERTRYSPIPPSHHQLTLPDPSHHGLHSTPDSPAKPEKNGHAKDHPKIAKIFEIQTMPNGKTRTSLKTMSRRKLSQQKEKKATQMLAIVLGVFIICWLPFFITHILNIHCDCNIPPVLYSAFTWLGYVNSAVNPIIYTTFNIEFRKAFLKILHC
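Tetracycline-induced HEK293 TREx cells expressing D2 receptor forced-coupled to calcium signalling, loaded with no-wash calcium dye. Compounds added and calcium flux read 180 s, then dopamine added at EC80 and read a further 180 s.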
D2 PAM-1: positive allosteric modulators of human D2 dopamine receptor | HEK293 T-REx D2, calcium flux, EC20 dopamine potentiation | potentiation, % at 10 µM | AID 485347 | P14416 | 340,000 compounds, 0.34% hits;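 active = potentiation over 3 SD above the plate norm, cut at about 30% in these data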; also: 0% is about no effect
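Tetracycline-induced HEK293 T-REx cells force-coupled to calcium signalling expressed D2; compounds were pin-added after a 10 s baseline, read kinetically 180 s, then an EC20 dopamine challenge followed with a further 180 s calcium read.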
D2 ag-1: agonists of human D2 dopamine receptor; P14416; HEK293 T-REx D2 cells, calcium flux agonist mode; activation, % at 2 µM; 340,000 compounds, 0.53% hits; AID 485358;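 active = activation over 3 SD above normal in the single-dose calcium agonist read, cut at about 30% in these data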; also: 0% is about no effect
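In this primary screen, compounds producing a positive calcium signal within 180 s of addition to tetracycline-induced, force-coupled HEK293 Trex D2 cells are flagged; cells are dye-loaded with a no-wash calcium kit beforehand.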
D2 ag-2: agonists of human D2 dopamine receptor (beta-arrestin); DiscoveRx PathHunter D2 beta-arrestin, luminescence, 90 min; 100% = 57 uM dopamine signal; 360,000 compounds, 0.084% hits; P14416; activation, % (concentration not given with the values); in the data active = activation above about 40%; inconclusive = between about 15% and that limit
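DiscoveRx PathHunter D2 beta-arrestin cells (2,100/well) attached overnight, then compound-stimulated 90 min at 37 C in HBSS/10 mM HEPES/0.1% Tween-20 buffer; beta-galactosidase complementation read by luminescence after 1 h at ambient temperature. Dopamine 57 uM final (EC100) as control.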
D2 PAM-2: potentiates the human D2 dopamine receptor allosterically; P14416; DiscoveRx D2 beta-arrestin cells, luminescence, 90 min; 100% = 57 uM dopamine signal; potentiation, % (concentration not given with the values); 360,000 compounds, 0.23% hits; AID 624464; in the data active = potentiation above about 50%; inconclusive = mostly about 30% to 49%
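PathHunter beta-arrestin assay in DiscoveRx D2 cells. Compounds were added with an EC20 of dopamine (50 nM final) for 90 min at 37 deg C. Luminescence was read 1 h after detection reagent, with 57 uM dopamine as the EC100 control.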
D3 arrestin ag: D3 receptor agonism confirmed, beta-arrestin readout | shares compounds with D2 ag-1 | DiscoveRx D3 beta-arrestin cells, luminescence, 90 min | Potency, µM (series often up to 76.9 µM), for inactives: at the top dose activation, hits mostly activators | 2,300 compounds, 4% hits | AID 720506;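 also: potency is read from the fitted curve at half-maximal effect; 100% = dopamine control response; nearly all actives have a fitted effect of over 70% in size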
D2 ag-3: activates human D2 dopamine receptor in D3 counterscreen | DiscoveRx PathHunter D2 beta-arrestin, luminescence, 90 min; response scale: percent relative to full dopamine signal | 2,300 compounds, 5.9% hits | shares compounds with D2 ag-1 | Potency, µM (highest dose often 76.9 µM), inactives show at the top dose activation, most hits filed as activators | AID 720507; also: potency is read from the fitted curve at half-maximal effect; % of control where 0% means no effect; nearly all actives have a fitted effect of over 70% in size
Numbers without * were called inactive; ? = inconclusive; nt = not tested or not shown; ! = not active in a repeat. Unless noted, calls follow the shape of the dose curve; as a rule, active = well fitted activation curve with a large enough effect; inconclusive = small, poorly fitted or top-dose-only effect; inactive = flat fitted curve, though single readings scatter.

SMILES | D2 antag | D2 PAM-1 | D2 ag-1 | D2 ag-2 | D2 PAM-2 | D3 arrestin ag | D2 ag-3
CC(C)C(=O)Nc1ccc2c(c1)nc(CCN1CCN(c3ccccn3)CC1)n2C | 33* | -22 | 67* | ? | -2 | ? | 16%
Cn1cc(Cl)c(C(=O)NNC(=S)NCc2ccco2)n1 | -23 | -3 | 2 | 3 | -9 | nt | nt
CCOc1ccc(C(=O)c2cn(CC(=O)Nc3ccc(OC)cc3)c3cc4c(cc3c2=O)OCO4)cc1 | nt | -3 | 0 | nt | nt | nt | nt
O=C(c1ccc(Br)o1)N1CCN(Cc2ccc3c(c2)OCO3)CC1 | 58* | -23 | 70* | 2 | -14 | -4% | 10%
CCOc1ccccc1C(=O)N(Cc1ccco1)Cc1ccco1 | nt | -3 | -1 | nt | nt | nt | nt
Cc1ccc(OCC(O)CN2CCN(c3ccccc3)CC2)cc1 (stereo unspecified) | 62* | -23 | 46* | 3 | -11 | 17% | 5%
c1ccc2c3c([nH]c2c1)CCNC3 | 13 | -26 | 20 | 1 | -9 | 24% | 10%
CCOc1ccc2nc(N(CCCN(C)C)C(=O)c3ccc(S(=O)(=O)N4CCCC4)cc3)sc2c1 | 31* | 7 | 2 | 1 | -15 | -17% | -2%
COCc1cc(C)nc2sc(C(=O)Nc3ccccc3O)c(N)c12 | nt | 14 | nt | nt | nt | nt | nt
O=C(/C=C/c1cccs1)NC1CCCC1 | 5 | 20 | 0 | -3 | -8 | nt | nt
CC1CCN(S(=O)(=O)c2ccc(NC(=O)CN3CCN(C)CC3)cc2)CC1 | 12 | 8 | 0 | 0 | -3 | nt | nt
CN1C/C(=C\c2ccc(N3CCOCC3)cc2)C(=O)/C(=C/c2ccc(N3CCOCC3)cc2)C1 | 0 | 6 | 25 | -4 | -12 | 0% | -5%
COc1ccc(CCNC2CCC(c3ccccc3)CC2)cc1 (stereo unspecified) | 78* | -15 | 36* | 12 | -6 | -5% | 20%
CCC(C)c1ccc(NC(=S)NC2CCN(Cc3ccccc3)CC2)cc1 (stereo unspecified) | nt | -23 | nt | -3 | -35 | nt | nt
CCCCCCc1cc2cc(S(=O)(=O)c3ccc(F)c(Cl)c3)c(=O)oc2cc1O | 8 | -7 | 34* | 7 | 13 | 28µM* | ?
COc1cccc(C(=O)NNC(=O)CCN2CCN(c3ccccc3)CC2)c1 | nt | nt | nt | 11 | -12 | nt | nt
COc1cc(C(=S)N2CCOCC2)cc(OC)c1OC(=O)c1ccc(C)cc1 | 27 | 5 | 0 | -6 | -2 | 1% | 2%
Cc1nc2ccc(NC(=O)COc3ccccc3)cc2s1 | 3 | -1 | 1 | 1 | -5 | nt | nt
COc1cc(C(=O)CCN2CCC(c3ccccc3)C2)cc(OC)c1OC (stereo unspecified) | 24 | -26 | 46* | -4 | -39 | -9% | -3%
O=C(NCCCN1CCN(c2ccccc2F)CC1)C1CCCN(S(=O)(=O)c2cnc[nH]2)C1 (stereo unspecified) | 65* | -19 | 68* | -2 | 12 | ? | 15%
NC(=O)NNC1=Nc2cccc3cccc1c23 | -18 | 5 | 4 | 0 | -8 | nt | nt
Cc1ccc(NC(=O)OCCN2CCN(Cc3ccccc3)CCC2=O)cc1 | 43* | -12 | 50* | 0 | -5 | 8% | ?
O=C(NCC1CCCO1)/C(=C\c1cccc([N+](=O)[O-])c1)NC(=O)c1ccccc1 (stereo unspecified) | 10 | -2 | 0 | -3 | -3 | -10% | -5%
CCOc1cccc(NC(=O)c2sc3nc(-c4ccc(F)cc4)ccc3c2N)c1 | nt | 6 | nt | nt | nt | nt | nt
Cc1cc(C)nc(/N=C(\N)Nc2ccc(SC(F)F)cc2)n1 | 6 | -12 | 49* | 1 | -17 | -12% | 9%
SMILES | D2 antag | D2 PAM-1 | D2 ag-1 | D2 ag-2 | D2 PAM-2 | D3 arrestin ag | D2 ag-3
COc1ccc(CNCCNC(=O)c2cccs2)cc1OC | 39* | -19 | 60* | -1 | -12 | -3% | -4%
Cc1ccc(S(=O)(=O)N2CCN(C(=O)COC(=O)c3ccc([N+](=O)[O-])o3)CC2)c(C)c1 | 13 | -5 | 0 | 2 | 6 | 5% | 12%
CCc1ccc2c(CN3CCC(C(=O)OC)CC3)cc(=O)oc2c1 | 106* | -42 | 106* | 66* | 21 | 4µM* | 8.9µM*
COc1ccc(CNC(=O)C2CCN(c3nc4ccccc4[nH]3)CC2)c(OC)c1 | nt | -10 | 0 | nt | nt | nt | nt
Nc1nc(CN2CCN(c3ccccc3F)CC2)nc(Nc2ccc3c(c2)OCCO3)n1 | 54* | -19 | 72* | ? | 18 | 9% | ?
CCN(Cc1ccccc1)S(=O)(=O)c1cc(C(=O)Nc2cc(Cl)cc(Cl)c2)ccc1F | nt | -8 | nt | nt | nt | nt | nt
CC(C)N1CCN(Cc2ccsc2)CC1CCO (stereo unspecified) | 44* | -22 | 44* | -4 | -7 | -10% | -2%
CCOC(=O)Cc1csc(NC(=O)CN2CCOCC2)n1 | 9 | 3 | 0 | 1 | -4 | -6% | 0%
Cc1ccc(-c2nc(CCNC(=O)C(=O)Nc3ccc(F)cc3F)cs2)cc1 | nt | 9 | 1 | nt | nt | nt | nt
Cc1ccc(C(=O)NCC(=O)NCC(=O)OCC(=O)c2ccc(F)cc2)cc1 | 6 | -20 | 49* | 0 | -5 | -6% | -5%
CCOc1ccc(NC(=O)CCN2CCN(c3ccccc3OC)CC2)cc1 | 61* | -28 | 27 | 1 | -31 | -7% | 4%
Cc1ccc(NC(=O)Cn2c(=O)ccc3cc(S(=O)(=O)N4CCC(C)CC4)ccc32)c(C)c1 | nt | 2 | nt | nt | nt | nt | nt
CCc1ccc(O)c(C(=O)c2cnc3cc(-c4ccc(C)cc4)nn3c2)c1 | nt | 2 | 0 | nt | nt | nt | nt
CCOC(=O)c1nccnc1C(=O)Nc1ccc(C(F)(F)F)cc1 | 1 | -3 | 0 | -4 | -3 | nt | nt
Cc1ccc(Cn2c(=O)c3ccccc3n3c(CCC(=O)NCCN4CCOCC4)nnc23)cc1 | -11 | -27 | 63* | 5 | -8 | -8% | -1%
Cc1cc(C)cc(NC(=O)c2cc(C)nn2C)c1 | 2 | -14 | 34* | -5 | -6 | 3% | -1%
